Measured values published in PubChem BioAssay.
Inconclusive results are not listed. Active and inactive are the calls of the source.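 Rule for the calls, unless noted: active = GFP response, as percent of the DMSO control, above the screen-wide mean plus 3 SD, about 139; inconclusive = no response measured because the compound's own fluorescence interfered; inactive = the rest.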

Assays:
[1] = yeast TOR pathway RPL19A-GFP modulators, primary screen, cell-based, S. cerevisiae, multiplex flow cytometry (AID 1862; in the data active = percent of DMSO control GFP below about 86%;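 note: lower values mimic rapamycin by blocking the RPL19A rise seen in DMSO cells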); details: S. cerevisiae RPL19A-GFP strain, flow cytometry fluorescence, 3 h; at 10 µM; stronger effect = lower value
[2] = modulators of MEP2-GFP levels in yeast, primary screen, S. cerevisiae, multiplex flow cytometry (AID 1867);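 note: median GFP channel fluorescence of barcode-gated MEP2-GFP cells measured by flow cytometry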; details: S. cerevisiae MEP2-GFP strain, 3 h, at 10 µM, stronger effect = higher value, 100% means same as DMSO wells
[3] = modulators of CIT2-GFP expression in yeast, primary screen, S. cerevisiae, GFP fusion, multiplex flow cytometry (AID 1870;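 active = percent response above a set limit, the screen-wide mean plus 3 SD, cut at about 130% in these data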;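 note: barcoded CIT2-GFP strain pooled with four other GFP strains with rapamycin as positive control; median GFP fluorescence per well over plate mean of DMSO wells so 100% = DMSO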); details: 3 h, at 10 µM, stronger effect = higher value
[4] = modulators of LAP4-GFP expression in yeast, primary screen, S. cerevisiae, multiplex flow cytometry (AID 1873;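 active = GFP signal, as percent of the solvent control, above the screen mean plus 3 SD, about 149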); details: 3 h, at 10 µM, stronger effect = higher value
[5] = modulators of AGP1-GFP expression in yeast TOR pathway, primary screen, cell-based, multiplex flow cytometry, S. cerevisiae (AID 1887;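 active = GFP signal above the screen-wide mean plus 3 SD, that is over about 124.5% of the solvent control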;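 note: AGP1-GFP fusion strain of S. cerevisiae within a five-strain barcoded multiplex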); details: 3 h, at 10 µM, stronger effect = higher value
[6] = inhibitors of CD8+ T cell-vesicle binding, pilot screen, LFA-1/ICAM-1 modulator project, MLPCN validation set, flow cytometry (AID 2523;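 active = response below a set limit, under 55% cells CD8-positive and vesicle-bound, and CD8 cells' 90th-percentile brightness under 279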;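 for vesicle binding response: mean PE anti-B7-1 fluorescence of CD8+ cells relative to row control; 100% = QL9-loaded vesicles with DMSO vehicle in the same plate row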); details: 2C mouse CD8+ T cells, at 7 µM, stronger effect = lower value; double positive events: measured here: CD8+/vesicle+ event percentage
[7] = target: Integrin beta-1 (Homo sapiens) + Integrin alpha-4 (Homo sapiens) (UniProt P13612+P05556); assay: inhibition of HUTS-21 binding to VLA-4, pilot screen, VLA-4 allosteric modulator project, U937 cells, HUTS-21 mAb, flow cytometry, validation set (AID 2674;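 active = inhibition above 50%, about 3 SD of the validation set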;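 note: antibody binding induced by the VLA-4 ligand LDV present at three times its Kd; 0% = LDV ligand with antibody and no compound and 100% = antibody without LDV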); details: HUTS-21 LIBS mAb binding, at 6.7 µM, stronger effect = higher value, binding induced by LDV ligand
Chain of Integrin beta-1 (Homo sapiens) + Integrin alpha-4 (Homo sapiens) (P05556 whole entry, looked up): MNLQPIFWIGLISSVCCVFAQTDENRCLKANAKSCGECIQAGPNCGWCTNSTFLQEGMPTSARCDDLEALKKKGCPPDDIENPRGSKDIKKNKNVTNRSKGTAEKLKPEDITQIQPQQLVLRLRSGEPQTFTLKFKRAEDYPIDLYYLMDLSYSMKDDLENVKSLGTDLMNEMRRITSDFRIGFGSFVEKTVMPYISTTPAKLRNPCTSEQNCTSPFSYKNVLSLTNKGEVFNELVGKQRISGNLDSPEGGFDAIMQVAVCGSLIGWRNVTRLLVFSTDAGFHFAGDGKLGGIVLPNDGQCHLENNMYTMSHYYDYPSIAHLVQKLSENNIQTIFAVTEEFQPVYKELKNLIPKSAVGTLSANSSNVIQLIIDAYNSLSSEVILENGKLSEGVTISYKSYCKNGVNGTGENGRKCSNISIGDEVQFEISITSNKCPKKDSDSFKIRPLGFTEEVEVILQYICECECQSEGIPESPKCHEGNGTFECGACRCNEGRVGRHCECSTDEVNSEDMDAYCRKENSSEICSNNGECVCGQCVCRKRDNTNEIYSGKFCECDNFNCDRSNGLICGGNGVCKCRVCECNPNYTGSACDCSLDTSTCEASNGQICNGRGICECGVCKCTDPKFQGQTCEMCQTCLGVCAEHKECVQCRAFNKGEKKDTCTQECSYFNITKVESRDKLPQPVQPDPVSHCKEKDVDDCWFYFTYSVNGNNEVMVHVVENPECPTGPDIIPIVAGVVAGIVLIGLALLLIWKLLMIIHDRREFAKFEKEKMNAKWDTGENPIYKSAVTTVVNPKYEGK
Chain of Integrin beta-1 (Homo sapiens) + Integrin alpha-4 (Homo sapiens) (P13612 whole entry, looked up): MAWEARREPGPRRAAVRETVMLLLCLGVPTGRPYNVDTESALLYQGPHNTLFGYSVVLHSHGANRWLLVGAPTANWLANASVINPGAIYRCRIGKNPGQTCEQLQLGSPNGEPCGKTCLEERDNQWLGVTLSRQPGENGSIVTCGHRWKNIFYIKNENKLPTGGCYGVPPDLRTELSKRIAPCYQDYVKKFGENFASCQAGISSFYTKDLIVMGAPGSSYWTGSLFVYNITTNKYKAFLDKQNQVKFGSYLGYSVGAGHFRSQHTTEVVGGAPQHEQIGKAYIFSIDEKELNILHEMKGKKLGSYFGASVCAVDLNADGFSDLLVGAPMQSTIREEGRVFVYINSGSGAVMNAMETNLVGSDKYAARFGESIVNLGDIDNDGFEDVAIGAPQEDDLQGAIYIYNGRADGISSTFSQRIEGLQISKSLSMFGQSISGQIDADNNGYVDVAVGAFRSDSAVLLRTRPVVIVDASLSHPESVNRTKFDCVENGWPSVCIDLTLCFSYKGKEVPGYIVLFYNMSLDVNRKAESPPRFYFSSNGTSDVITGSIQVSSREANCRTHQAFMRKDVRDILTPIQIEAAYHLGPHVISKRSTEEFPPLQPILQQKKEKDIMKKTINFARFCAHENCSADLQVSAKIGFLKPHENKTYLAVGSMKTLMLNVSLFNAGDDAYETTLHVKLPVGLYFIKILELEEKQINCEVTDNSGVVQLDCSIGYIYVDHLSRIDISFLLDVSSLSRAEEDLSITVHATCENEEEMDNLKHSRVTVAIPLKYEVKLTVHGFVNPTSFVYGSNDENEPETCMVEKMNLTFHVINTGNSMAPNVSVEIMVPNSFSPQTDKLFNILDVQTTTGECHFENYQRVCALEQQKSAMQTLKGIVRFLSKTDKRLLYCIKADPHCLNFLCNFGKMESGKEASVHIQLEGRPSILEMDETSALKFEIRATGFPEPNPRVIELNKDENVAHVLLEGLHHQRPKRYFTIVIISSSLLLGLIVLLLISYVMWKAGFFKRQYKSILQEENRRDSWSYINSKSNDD

[8] = superoxide lowering in aged yeast cells, pilot screen, validation compound set (AID 2706;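 active = superoxide response below 65% of plate, a cut near 3 SD across the whole screen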;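 note: yeast exposed to compound for one week at 30 degrees C before staining; 100% = mean of all compound wells on the same plate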); details: S. cerevisiae aging, superoxide DHE fluorescence; at 10 µM; stronger effect = lower value
[9] = target: Beta-adrenergic receptor kinase 1 (Homo sapiens) (UniProt P25098); assay: GRK2 binders displacing RNA aptamer, biochemical, validation, human GRK2, bead flow cytometry (AID 488806;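 active = aptamer binding inhibition above 30%, about 3 SD of noise from non-fluorescent compounds; inactive = inhibition at or below 30%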); details: bead-bound GRK2, FAM-aptamer displacement, at 10 µM, stronger effect = higher value
Chain of Beta-adrenergic receptor kinase 1 (Homo sapiens) (P25098 whole entry, looked up): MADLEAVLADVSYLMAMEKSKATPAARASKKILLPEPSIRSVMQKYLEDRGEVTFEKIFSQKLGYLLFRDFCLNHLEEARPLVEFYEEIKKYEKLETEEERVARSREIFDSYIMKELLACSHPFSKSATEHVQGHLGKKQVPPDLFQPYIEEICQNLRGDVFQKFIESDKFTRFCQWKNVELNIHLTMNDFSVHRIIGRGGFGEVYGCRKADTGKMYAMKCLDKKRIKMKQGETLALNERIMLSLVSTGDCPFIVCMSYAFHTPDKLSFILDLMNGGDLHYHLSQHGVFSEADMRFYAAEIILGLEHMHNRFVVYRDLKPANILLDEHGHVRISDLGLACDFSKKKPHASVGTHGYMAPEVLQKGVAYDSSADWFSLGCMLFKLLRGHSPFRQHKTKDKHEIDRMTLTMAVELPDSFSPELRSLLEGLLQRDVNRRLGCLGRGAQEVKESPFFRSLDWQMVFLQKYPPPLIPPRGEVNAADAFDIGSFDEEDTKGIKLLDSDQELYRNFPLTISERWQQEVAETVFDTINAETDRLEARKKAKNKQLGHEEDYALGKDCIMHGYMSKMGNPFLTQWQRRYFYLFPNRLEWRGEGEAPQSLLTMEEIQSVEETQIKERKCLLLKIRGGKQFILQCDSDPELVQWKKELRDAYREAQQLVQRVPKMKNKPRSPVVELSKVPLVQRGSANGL

[10] = target: Beta-2 adrenergic receptor (Homo sapiens) (UniProt P07550); assay: beta2AR agonists driving receptor internalization, pilot screen, cell-based, FAP fluorogen, flow cytometry, validation set (AID 504459;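 active = percent response above 42, roughly 3 SD of non-fluorescent test compounds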;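 note: agonist-driven loss of surface beta2AR via internalization measured by FAP dye flow cytometry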); details: Am2.2-beta2AR cells, FAP surface receptor flow cytometry; at 10 µM; stronger effect = higher value
Chain of Beta-2 adrenergic receptor (Homo sapiens) (P07550 whole entry, looked up): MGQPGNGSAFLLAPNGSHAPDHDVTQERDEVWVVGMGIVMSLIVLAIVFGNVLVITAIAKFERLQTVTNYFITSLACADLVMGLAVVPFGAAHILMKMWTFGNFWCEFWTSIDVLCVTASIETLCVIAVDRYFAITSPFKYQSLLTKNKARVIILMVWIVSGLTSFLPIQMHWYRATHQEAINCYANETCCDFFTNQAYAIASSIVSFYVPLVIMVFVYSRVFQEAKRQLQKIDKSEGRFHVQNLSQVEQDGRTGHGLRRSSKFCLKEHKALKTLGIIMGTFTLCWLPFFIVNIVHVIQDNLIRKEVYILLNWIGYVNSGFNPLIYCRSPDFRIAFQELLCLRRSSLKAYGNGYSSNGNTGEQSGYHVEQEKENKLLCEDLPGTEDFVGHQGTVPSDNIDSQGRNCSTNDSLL

[11] = target: AP-2 complex subunit beta (Homo sapiens) (UniProt P63010); assay: inhibitors of arrestin peptide binding to AP2, pilot screen, biochemical, validation set, GST-AP2 beads, flow cytometry (AID 504541;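 active = inhibition above 54%, about 3 SD of non-fluorescent compounds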;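 note: AP2 carries R879A mutation and is captured from E. coli lysate; bead-bound FITC arrestin peptide fluorescence measuring arrestin peptide binding to AP2; 0% = DMSO wells and 100% = excess unlabeled arrestin peptide control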); details: FITC arrestin peptide, at 10 µM, stronger effect = higher value, AP2 beta2 appendage fragment, R879A mutant
Chain of AP-2 complex subunit beta (Homo sapiens) (P63010 whole entry, looked up, the tested form may be a part, one chain of several): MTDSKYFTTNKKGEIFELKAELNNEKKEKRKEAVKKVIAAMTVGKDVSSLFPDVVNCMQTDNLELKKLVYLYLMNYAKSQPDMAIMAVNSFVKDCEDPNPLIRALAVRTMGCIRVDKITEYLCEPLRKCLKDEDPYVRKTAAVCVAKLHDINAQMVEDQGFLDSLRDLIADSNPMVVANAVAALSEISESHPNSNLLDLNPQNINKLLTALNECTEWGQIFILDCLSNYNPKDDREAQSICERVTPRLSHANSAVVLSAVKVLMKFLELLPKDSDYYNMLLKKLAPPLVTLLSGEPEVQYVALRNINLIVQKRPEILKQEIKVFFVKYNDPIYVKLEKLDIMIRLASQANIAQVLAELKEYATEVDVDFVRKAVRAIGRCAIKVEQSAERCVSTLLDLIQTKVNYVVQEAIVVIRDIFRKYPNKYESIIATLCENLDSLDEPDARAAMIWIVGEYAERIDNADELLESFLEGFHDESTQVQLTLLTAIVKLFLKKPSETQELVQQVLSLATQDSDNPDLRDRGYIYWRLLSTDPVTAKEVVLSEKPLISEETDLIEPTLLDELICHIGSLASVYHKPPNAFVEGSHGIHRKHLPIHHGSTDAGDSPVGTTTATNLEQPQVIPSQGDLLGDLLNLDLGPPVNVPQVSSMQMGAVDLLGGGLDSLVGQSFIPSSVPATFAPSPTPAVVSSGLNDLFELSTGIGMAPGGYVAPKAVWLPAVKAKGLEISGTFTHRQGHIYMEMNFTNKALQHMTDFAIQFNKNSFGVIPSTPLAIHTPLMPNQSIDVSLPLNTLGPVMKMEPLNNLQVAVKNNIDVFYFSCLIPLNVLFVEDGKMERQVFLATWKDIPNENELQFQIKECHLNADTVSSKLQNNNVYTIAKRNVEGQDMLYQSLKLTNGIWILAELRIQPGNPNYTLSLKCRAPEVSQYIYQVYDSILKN

[12] = yeast V-ATPase proton transport modulators, S. cerevisiae, pHLuorin, HTS validation (AID 504600; in the data active = response above about 15%;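 note: plate controls were DMSO for no effect and reference compound for full effect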); details: S. cerevisiae pHLuorin cytosolic pH, at 10 µM, stronger effect = higher value
[13] = test system: anti-desmoglein-3 scFv antibody binding to human DSG3; assay: inhibitors of anti-DSG3 scFv binding to DSG3, pilot screen, biochemical, validation compound set, bead-based, flow cytometry (AID 588368;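 active = binding below the plate cutoff, the plate median minus 3 SD, with a reading above zero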;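 note: signal is the median channel fluorescence of bead-bound GFP antibody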); details: Protein G beads, DSG3-Fc, scFv-GFP binding, at 10 µM, stronger effect = lower value
[14] = inhibitors of fungal efflux pumps CDR1, CDR2, MDR1, pilot screen, validation compound set, multiplex, phenotypic (AID 588506;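 active = efflux inhibition above 0.42, the validation set average plus 4 SD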;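 note: Nile Red retained in cells so higher fluorescence means more efflux inhibition; 0 = negative control wells and 1 = enniatin B 25 µM full block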); details: S. cerevisiae pump-expressing triplex, Nile Red efflux flow cytometry; at 10 µM; stronger effect = higher value; the pumps come from Candida albicans
[15] = target: ATP-binding cassette sub-family B member 6 (Homo sapiens) (UniProt Q9NP58); assay: ABCB6 transporter inhibitors, pilot screen, K562-ABCB6 cells, flow cytometry, validation set (AID 588550;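 active = inhibition above the screen-wide mean plus 3 SD, about 51%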;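 note: 0% = DMSO wells and 100% = benzethonium chloride 70 µM positive control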); details: K562-ABCB6 porphyrin accumulation, 1 h, at 10 µM, stronger effect = higher value
Chain of ATP-binding cassette sub-family B member 6 (Homo sapiens) (Q9NP58 whole entry, looked up): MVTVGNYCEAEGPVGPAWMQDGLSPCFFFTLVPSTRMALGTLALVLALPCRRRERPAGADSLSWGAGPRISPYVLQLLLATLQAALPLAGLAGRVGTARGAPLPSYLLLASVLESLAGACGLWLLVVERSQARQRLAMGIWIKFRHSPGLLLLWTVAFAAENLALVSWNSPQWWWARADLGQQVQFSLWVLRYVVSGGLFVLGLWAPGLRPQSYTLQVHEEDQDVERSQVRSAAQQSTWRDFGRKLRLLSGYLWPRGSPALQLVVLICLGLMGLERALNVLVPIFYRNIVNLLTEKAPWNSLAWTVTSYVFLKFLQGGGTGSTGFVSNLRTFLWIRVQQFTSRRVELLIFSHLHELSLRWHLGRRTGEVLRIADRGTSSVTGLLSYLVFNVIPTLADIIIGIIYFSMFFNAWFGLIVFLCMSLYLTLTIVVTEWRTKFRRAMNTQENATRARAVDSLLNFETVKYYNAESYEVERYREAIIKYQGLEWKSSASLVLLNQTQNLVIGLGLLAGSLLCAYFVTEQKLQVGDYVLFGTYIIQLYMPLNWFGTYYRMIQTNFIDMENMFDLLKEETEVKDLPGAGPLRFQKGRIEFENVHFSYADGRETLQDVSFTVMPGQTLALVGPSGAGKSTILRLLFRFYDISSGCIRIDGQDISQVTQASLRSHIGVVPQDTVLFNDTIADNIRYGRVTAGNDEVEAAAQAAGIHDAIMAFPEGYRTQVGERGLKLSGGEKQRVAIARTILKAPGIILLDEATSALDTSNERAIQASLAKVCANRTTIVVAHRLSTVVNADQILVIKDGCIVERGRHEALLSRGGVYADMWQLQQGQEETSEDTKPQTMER

[16] = promoters of myeloid differentiation in arrested cells, primary screen, cell-based, GFP/MAC1 double positive, flow cytometry, validation set (AID 588685;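 active = differentiation response of at least 50%, scaled between solvent and reference control, from cells with both markers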;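 note: compound exposure lasts four days before antibody staining and flow analysis; 0% = DMSO wells and 100% = 5 µM fulvestrant positive control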); details: ER-HoxA9 marrow cells, stronger effect = higher value, normalized: vehicle 0, fulvestrant 100

Structure (SMILES)	percent of DMSO control GFP [1]	GFP response vs DMSO [2]	percent response of DMSO control [3]	GFP response vs DMSO [4]	GFP response, % of DMSO [5]	double positive events [6]	vesicle binding response [6]	inhibition [7]	superoxide response (% of plate) [8]	aptamer binding inhibition [9]	response [10]	inhibition [11]	response [12]	binding (% of control) [13]	efflux inhibition (fraction of control) [14]	inhibition [15]	differentiation response [16]
N/C(Cc1ccc(Cl)cc1Cl)=N\OC(=O)c1ccc(Br)o1	93.5% (inactive)	128% (inactive)	106% (inactive)	167% (active)	43.5% (inactive)	52.1%	224% (inactive)	-11.3% (inactive)	124% (inactive)	-2% (inactive)	6.81% (inactive)	-11% (inactive)	3.34% (inactive)	105% (inactive)	-0.39 (inactive)	2% (inactive)	2.4% (inactive)
COc1ccc(NC(=O)CC2C(=O)N(C)C(=S)N2Cc2ccncc2)cc1 (stereo not drawn)	88% (inactive)	123% (inactive)	97.9% (inactive)	75.4% (inactive)	88.2% (inactive)	54.8%	194% (inactive)	5.49% (inactive)	105% (inactive)	0% (inactive)	-1.13% (inactive)	0.05% (inactive)	-1.16% (inactive)	100% (inactive)	0.01 (inactive)	8% (inactive)	1.64% (inactive)
Cc1c(NC(=O)c2cccs2)cccc1[N+](=O)[O-]	102% (inactive)	103% (inactive)	102% (inactive)	107% (inactive)	99.1% (inactive)	67.8%	342% (inactive)	2.93% (inactive)	95.5% (inactive)	-4% (inactive)	3.73% (inactive)	-17.9% (inactive)	-1.2% (inactive)	104% (inactive)	-0.01 (inactive)	1% (inactive)	18.8% (inactive)
CC1(C)CC(=O)c2cnc(NC(=O)C3CCCC3)nc2C1	105% (inactive)	96.2% (inactive)	109% (inactive)	80.8% (inactive)	96.5% (inactive)	61%	442% (inactive)	4.73% (inactive)	95.1% (inactive)	6% (inactive)	-15.9% (inactive)	-7.26% (inactive)	-0.99% (inactive)	96.1% (inactive)	0.36 (inactive)	-50% (inactive)	10% (inactive)
Cc1ccc(C(=O)O)cc1NC(=O)c1cccs1	100% (inactive)	107% (inactive)	99.3% (inactive)	99.4% (inactive)	98.6% (inactive)	64.1%	206% (inactive)	-17.5% (inactive)	109% (inactive)	8% (inactive)	4.14% (inactive)	-1.98% (inactive)	-0.65% (inactive)	100% (inactive)	0.04 (inactive)	10% (inactive)	0.41% (inactive)
COc1cccc2c(=O)c3ccccc3oc12	93.9% (inactive)	117% (inactive)	111% (inactive)	74.3% (inactive)	88% (inactive)	61.1%	134% (inactive)	-9.06% (inactive)	109% (inactive)	2% (inactive)	-12.3% (inactive)	-2.99% (inactive)	0.55% (inactive)	96% (inactive)	0.27 (inactive)	15% (inactive)	-3.28% (inactive)
COc1cc2c(cc1OC)C(=S)NC(C)(C)C2	102% (inactive)	106% (inactive)	100% (inactive)	95.3% (inactive)	102% (inactive)	60.1%	1280% (inactive)	-11.9% (inactive)	110% (inactive)	0% (inactive)	0.62% (inactive)	22% (inactive)	-4.8% (inactive)	101% (inactive)	0.08 (inactive)	-13% (inactive)	6.11% (inactive)
CCOC(=O)N1c2ccccc2C=CC1OCC (stereo not drawn)	103% (inactive)	97.7% (inactive)	102% (inactive)	108% (inactive)	109% (inactive)	57%	109% (inactive)	2.93% (inactive)	110% (inactive)	3% (inactive)	2.04% (inactive)	-6.59% (inactive)	-0.43% (inactive)	103% (inactive)	-0.29 (inactive)	-3% (inactive)	-13.3% (inactive)
COc1cc(OC)c(-c2nc3cnccc3n2C)cc1OC	104% (inactive)	100% (inactive)	115% (inactive)	103% (inactive)	102% (inactive)	61.8%	192% (inactive)	-4.6% (inactive)	97% (inactive)	0% (inactive)	-4.1% (inactive)	-2.31% (inactive)	4.97% (inactive)	97.6% (inactive)	-0.01 (inactive)	-11% (inactive)	3.18% (inactive)
